# Screening data (PubChem)
# MCF10A rereplic – A quantitative high throughput screen for small molecules that induce DNA re-replication in MCF 10a normal breast cells; Potency, µM (highest dose often 46.1 µM), for the others: at the top dose activity, positive = re-replication, most hits filed as activators; MCF 10A DNA re-replication, Hoechst nuclear intensity, 48 h; hit rate 2.9% among 350,000; also: % of control where 0% means no effect; nearly all actives have a fitted effect of over 50% in size
# RGS4 inhibitor – Inhibitors of Regulator of G Protein Signaling (RGS) 4: qHTS; AID 504845, 2011; Transcreener GDP fluorescence polarization, RGS4-accelerated GTP hydrolysis; hit rate 0.039% among 390,000; Potency, µM (top dose mostly 114 µM), for inactives: at the top dose activity change, negative = inhibition, usual class: inhibitors; also: % is scaled to controls: 0 for no effect and ±100 for the full control effect; nearly all actives have a fitted effect of over 75% in size
# Target sequence (P49798 whole entry, looked up): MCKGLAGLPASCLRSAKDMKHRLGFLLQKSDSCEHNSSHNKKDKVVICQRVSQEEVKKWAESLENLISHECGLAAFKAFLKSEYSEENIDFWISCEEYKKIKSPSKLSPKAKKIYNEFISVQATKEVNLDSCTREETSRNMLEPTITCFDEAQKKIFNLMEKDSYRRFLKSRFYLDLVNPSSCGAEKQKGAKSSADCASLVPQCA
#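 MLSMR compounds (23 nl, pin-transferred) preincubated 10 min at room temperature with a 500nM (2x) first reagent, then RGS4 at 900nM (2x) plus Transcreener GDP mix added; fluorescence polarization (620/688 nm) read before and after 90 min at 30 °C.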
# TSG101-PTAP inh – qHTS Assay for Iinhibitors of HIV-1 Budding by Blocking the Interaction of PTAP/TSG101; Tumor susceptibility gene 101 protein (Homo sapiens), Q99816; Fluorescence polarization, FITC-PTAP peptide / Tsg101 binding; Potency, µM (doses to about 115 µM), for the others: top-dose activity change, negative = inhibition, most hits filed as inhibitors; 340,000 tested, under 10 active; active = well fitted inhibition curve with a large enough effect in the main read-out, with a control signal flat, not every such curve was filed as active; inconclusive = small, poorly fitted or top-dose-only effect, or effect the other way, or a change in a side signal; inactive = no such curve, though single readings can be large or run the other way; also: % of control where 0% means no effect
# Target sequence (Q99816 whole entry, looked up): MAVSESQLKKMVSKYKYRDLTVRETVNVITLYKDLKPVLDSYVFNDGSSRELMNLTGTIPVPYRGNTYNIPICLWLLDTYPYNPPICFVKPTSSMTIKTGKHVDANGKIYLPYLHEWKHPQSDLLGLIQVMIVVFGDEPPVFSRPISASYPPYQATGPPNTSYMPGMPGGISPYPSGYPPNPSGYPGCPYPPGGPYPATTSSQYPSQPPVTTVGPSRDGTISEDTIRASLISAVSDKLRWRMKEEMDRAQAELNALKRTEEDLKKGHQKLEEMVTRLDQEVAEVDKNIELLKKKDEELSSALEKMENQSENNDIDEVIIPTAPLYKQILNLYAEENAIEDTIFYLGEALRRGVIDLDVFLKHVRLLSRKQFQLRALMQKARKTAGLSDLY
#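 Fluorescence anisotropy tracks displacement of a FITC-tagged PTAP peptide (50 nM) from the Tsg101 binding domain (10 uM), following a 20 min room-temperature incubation at pH 7.5.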
# KB-3-1 tox – qHTS assay for MDR1-selective chemotherapeutics: Primary screen using the parental adenocarcinoma cell KB-3-1. KB-3-1 viability, CellTiter-Glo ATP luminescence, 72 h. Potency, µM (highest dose often 46.1 µM), actives largely listed as cytotoxic. hit rate 1.4% among 400,000; also: % is scaled to controls: 0 for no effect and ±100 for the full control effect; nearly all actives have a fitted effect of over 60% in size
#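 Parental KB-3-1 viability, qHTS format: 72 h compound exposure, 37 °C; CellTiter-Glo; media-only wells and DMSO plates as controls; concentration-effect fits on corrected data.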
# SW480 rerep – A quantitative high throughput screen for small molecules that induce DNA re-replication in SW480 colon adenocarcinoma cells; SW480 DNA re-replication, Hoechst DNA content imaging, 48 h; Potency, µM (titrated, usually from 46.1 µM), for inactives: top-dose re-replication activation, most hits filed as activators; hit rate 1.8% among 340,000; AID 624297, 2012; also: % of control where 0% means no effect; nearly all actives have a fitted effect of over 55% in size
#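 250 cells/well; 23 nL cpd via pin tool; 48 hr, 37 C, 5% CO2; Hoechst 40 min; imager read of total nuclear intensity, ex 405/em 500-530 nm.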
# KB-V1 cytotox – qHTS assay for MDR1-selective chemotherapeutics: Primary screen using the drug-selected MDR subline cells KB-V1; KB-V1 MDR cells viability, CellTiter-Glo, 72 h; Potency, µM (series often up to 46.1 µM), actives largely listed as cytotoxic; hit rate 3.4% among 400,000; also: % is scaled to controls: 0 for no effect and ±100 for the full control effect; nearly all actives have a fitted effect of over 60% in size
#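 KB-V1 cells (P-gp-expressing MDR subline of KB-3-1) in phenol-red-free DMEM with 10% FBS were exposed to library compounds over a concentration series for 72 h at 37 degrees C. Viability read by CellTiter-Glo luminescence; concentration-effect curves fitted after normalization.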
# * = called active by the depositor; i = inactive; ? = inconclusive; nt = no result given; ! = not confirmed by another sample. An excerpt weighted towards active compounds, which were near 6.6% of everything screened. Unless noted, calls follow the shape of the dose curve; as a rule, active = well fitted curve in the direction sought with a large enough effect; inconclusive = small, poorly fitted or top-dose-only effect, or another doubt; inactive = no such curve, though single readings can be large; an effect the other way counts as inactive or inconclusive. Potency is read from the fitted curve at half-maximal effect.
SMILES,MCF10A rereplic,RGS4 inhibitor,TSG101-PTAP inh,KB-3-1 tox,SW480 rerep,KB-V1 cytotox
O=C1CCN(CCc2ccccc2)CCN1C(CSc1ccc(Br)cc1)c1ccccc1 (configuration not stated),nt,-22.6%,nt,nt,nt,nt
CCOc1ccc(OCCCCOc2ccccc2C(C)=O)cc1,22.3%,-2.4%,-0.5%,i,17.6%,i
Cc1cc(Sc2nc(N)ncc2[N+](=O)[O-])ncn1,?,-10.2%,-2.2%,16.4µM*,?,i
CCNC(=O)CC1C(=O)N(c2ccccc2)C(=O)N1Cc1ccc(F)cc1 (configuration not stated),nt,-4.7%,nt,i,nt,i
CC(C)(C)OC(=O)NCCCC[C@H](NC(=O)c1[nH]cnc1C(=O)Nc1ccc(CNC(=O)OC(C)(C)C)cc1)C(=O)OC(C)(C)C,4.11µM*,-4.0%,52.8%,i,-6.1%,i
CC1Cc2cc(S(=O)(=O)NCc3ccc(N(C)C)cc3)ccc2N1C(=O)C1CCC1 (configuration not stated),nt,11.8%,nt,?,nt,i
COc1cc(CNC2CCCCCCC2)cc(Cl)c1OC,15.2%,-12.0%,2.4%,?,?,?
COc1ccc(-n2nnnc2-c2cnc3cc4c(cc3c2C)OCO4)cc1,2.8%,-20.9%,-5.4%,i,8.6%,9.2µM*
Cc1cc2ccc(C)c(C)c2nc1SCC(=O)c1cccs1,?,16.4%,4.0%,?,15.9%,14.6µM*
Cc1noc(/C=C/c2ccco2)c1S(=O)(=O)N1CCC(C(=O)Nc2ccc(F)cc2F)CC1,nt,-85.1%,nt,nt,nt,nt
COC(=O)/C=C1\SC(=Nc2ccc(OC)cc2)NC1=O,3.66µM*,-3.3%,1.2%,i,-10.3%,i
Cc1cccc(CN2C(=O)N/C(=C/c3cc(C)n(-c4ccccn4)c3C)C2=O)c1,?,10.8%,5.5%,i,0.7%,i
CCc1nc2ccccc2c(C(=O)OCC(=O)NCc2ccc3c(c2)OCO3)c1C,15.5%,7.3%,0.2%,i,-44.0%,i
CC(=O)c1ccc(NC(=O)N2CCN(c3cccc(Cl)c3)CC2)cc1,?,14.7%,0.8%,i,-1.2%,23.1µM*
Oc1cccc(C=NNc2ccccn2)c1,1.8%,4.2%,-0.4%,i,-0.2%,?
CCCn1c(=O)c(C(=O)NNC(=O)c2ccccc2Cl)c(O)c2ccccc21,?,-7.9%,-2.7%,?,-18.1%,9.2µM*
CCOC(=O)c1cc(-c2ccccc2)n(CCC(=O)Nc2ccc(C(F)(F)F)cc2)c1C,nt,-16.6%,nt,nt,nt,nt
O=C(CNC(=O)C1CCCCC1)OCC(=O)c1ccc(-c2ccccc2)cc1,nt,10.4%,nt,i,nt,i
O=C(COC(=O)c1ccc(S(=O)(=O)N2CCCC2)cc1)Nc1cccc(Br)c1,8.9%,15.0%,-3.3%,i,0.5%,i
CCOc1c(Cl)cc(C(=O)Nc2ccccc2-c2ccccc2)cc1Cl,-6.6%,-12.5%,-1.2%,?,-139.5%,20.6µM*
COc1cccc(C(=O)NNc2nc(C)cc(C)n2)c1,?,-3.0%,-0.9%,i,0.517µM*,?
COc1cc(C2Nc3ccc4ncccc4c3C3=C2C(=O)CCC3)ccc1O (configuration not stated),16.4µM*,-11.9%,-1.5%,3.26µM*,20.6µM*,i
Cc1cc(C)c(C(=O)COC(=O)c2cc([N+](=O)[O-])ccc2N2CCOCC2)cc1C,4.2%,-50.1%,-2.1%,i,-2.7%,18.4µM*
Cc1ccc(C(=O)NCCn2c(N)c(C#N)c3nc4ccccc4nc32)cc1,?,7.4%,-1.0%,?,20.6µM*,i
c1cc[n+](CCCC[n+]2ccccc2)cc1,?,24.0%,-5.3%,i,3.9%,i
SMILES,MCF10A rereplic,RGS4 inhibitor,TSG101-PTAP inh,KB-3-1 tox,SW480 rerep,KB-V1 cytotox
CCOC(=O)c1cc(S(=O)(=O)Nc2ccccc2OCC)[nH]n1,nt,-10.0%,nt,i,nt,i
COc1cc2nc(SCC(=O)NCc3ccco3)n(Cc3ccc(Cl)cc3)c(=O)c2cc1OC,14.6µM*,-3.7%,-3.0%,10.3µM*,18.4µM*,?
COc1ccc(-c2cc(C(=O)N3CCCC3)no2)cc1,-5.4%,-19.8%,0.6%,i,-1.0%,i
O=C(NCc1cccc(Br)c1)c1ccc(-n2cnc3cccnc32)cc1,nt,23.0%,nt,i,nt,i
CCOC(=O)N1N=C(c2ccccc2)CC1(O)C(F)(F)F (configuration not stated),1.2%,2.7%,-2.8%,i,3.4%,i
S=C(NC1CCCCC1)N1CCc2ccccc2C1,-61.5%,-14.3%,-1.1%,?,6.4%,14.6µM*
O=C(Nc1ccc(Cl)cc1)c1cc(S(=O)(=O)N2CCOCC2)cs1,28.1%,17.2%,-1.9%,?,-1.1%,9.2µM*
COc1ccc(C)cc1NC(=O)CSc1ncc2c(n1)-c1ccc(Cl)cc1N(Cc1ccccc1)S2(=O)=O,nt,-41.8%,nt,i,nt,i
C[C@H](NC(=O)c1nc[nH]c1C(=O)N[C@@H](CCCCNC(=O)OC(C)(C)C)C(=O)OC(C)(C)C)c1ccccc1,22.6%,9.4%,nt,?,?,20.6µM*
Cc1nc(NC(C)C)c2cnn(CCc3ccccc3)c2n1,20.6µM*,-8.4%,-0.1%,i,3.8%,?
O=[N+]([O-])c1ccc(O)c(/C=N/Nc2ncnc3c2cnn3-c2ccccc2)c1,-16.0%,3.6%,-5.0%,?,2.31µM*,i
O=C(NCc1ccco1)c1ccc2c(c1)N(Cc1ccccc1)C(=O)CS2,-5.8%,-4.2%,-2.2%,i,2.2%,5.8µM*
